# The supplement of paper PMC11417369
# In all, about 25,000 sequences were measured (“ln(normalized median fluorescence intensity)”: median about 9.7, highest 2% from about 11 on). The full list was thinned out, with the highest values kept by preference.
# System: PfAP2-HC AP2 domain (GST-tagged)
# Assay: gcPBM binding intensity (ln(normalized median fluorescence intensity)); higher = stronger DNA binding
# Procedure, shortened: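 Plasmodium falciparum DNA-binding domains carrying a GST tag were expressed in E. coli and applied for 1 h, at about 25 μg on average, to an Agilent 4 × 180k array. The array held primer-extended double-stranded 36-bp intergenic genomic probes together with negative controls, and binding took place in 1× PBS with 1% milk, 0.2 mg/ml BSA, 0.5% salmon testes DNA and 0.03% Triton X-100. An Alexa488 anti-GST antibody detected bound protein, and the array was scanned at 488 nm. Binding intensity is taken as the highest Masliner-normalised natural-log median intensity across replicate spots of either probe orientation.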
row,Sequence,gcPBM binding intensity (ln)
1,AAAATACATAGACACACACACACACGGATATAAATA [CACACA_site7643],11.2
2,ATGCACTCATTGTGCACACGCATATTACGAAAAGAA [CACACA_site2638],9.86
3,CATATATACTCATACACACACACACCGACACAGACA [CACACA_site5026],10.3
4,TATACATACATACATACACACACACCGATATATACA [CACACA_site8184],10.8
5,TTGTGGATTTTGTGCGCACACACATGCAAAAAGAAA [CACACA_site1147],10
6,CAAAATAAAAATAACACACACATTTATTTATATACA [CACACA_site6679],10.1
7,TATACATACCCACCCACACACAAAAAAAAAAAAAAA [CACACA_site4632],10.2
8,AATGGTAATCCACATACACACACACCGACACATATA [CACACA_site8876],11.1
9,AATAACCACCAACACACACACATATATATATATATA [CACACA_site3540],10.2
10,CCCCCCCACGAACACACACACATACATACCACATAT [CACACA_site7149],11
11,ATATGATTTCACAAGACACACACATACAAATTTATA [CACACA_site9296],10.1
12,TATATAACATAATATACACACATTATGTGCGTAATT [CACACA_site4073],9.75
13,AAATGAATAAAATTTATTTATAAAAGAAAAATCACA [GTGCAC_negctrl_site225],9.57
14,TGGGAGCACAGACACACACACACACCCATATATATA [CACACA_site335],10.5
15,TATTTCGTAATTTAATAATATACAAGAAATATATAT [XGTACX_negctrl_site143],9.4
16,GATATATTTTATATATGTACATACAAGGGTAAATAT [XGTACX_site1202],9.68
17,ATAAATATTGGGTGCACACACATAATATATATATAT [CACACA_site2272],10.2
18,TTTTTAAATATAAACAAAAAAAAAAAATATATCAAT [XGTACX_negctrl_site328],9.43
19,TTTTATAAATATTATACATGCATAATGATAAAAAAA [TGCATGCA_site927],9.55
20,AAAAAAAATAATTTGCGTACATAAAAATTTATAGGA [XGTACX_site3016],9.58
21,CAAGCACAGAAACACACACACACACCGACACAGACA [CACACA_site4359],10.9
22,AAAAAAAACAGACACACACACATAAATATAAATAAA [CACACA_site6214],10.5
23,AAAAAACACCCATACACACACACACCGATATATATA [CACACA_site5808],11

row,Sequence,gcPBM binding intensity (ln)
1,GTTTCAAAATTAAACACACACAAAAAAAAAAAAAAA [CACACA_site2680],9.72
2,CATACATAGAAACACACACACACACCCACCCACAAA [CACACA_site494],10.6
3,TATAATATTAATGACTGTACTCATACGTATATTTAT [XGTACX_site5493],9.76
4,TATAAATATACACCCACACACATATATAAATAAATA [CACACA_site7717],10.8
5,AAATAAAATACATATAAACACACATATAAACCAACA [CACACA_site8789],10.2
6,AACAAAATAAGACACACACACAAATGTACCTATATA [CACACA_site7189],10.4
7,CATACATACAAACACACACACATATATATATATATA [CACACA_site43],10.2
8,TATACAGATAAATACACACACATATATATATATATA [CACACA_site4178],9.86
9,AACACATACAGACACACACACAAAAAAAAAAAAAAA [CACACA_site6322],10.9
10,AAAAAAAAAAAACACACACACACACCCAAATATATA [CACACA_site150],10.6
11,CATTATAAGAGACACACACACATATATAAATATGTA [CACACA_site6621],10.9
12,CTCAACATATACGTAACACACATATAAATATAAATA [CACACA_site7749],9.89
13,TGCAACAAAATAAACACACACACACCCCCACAAAAA [CACACA_site3388],10.6
14,CTTATATTTAGACACACACACAATAAAATGAAAAAA [CACACA_site1031],10.3
15,TGATAATAAGCATACACACACACACTAGAAAAAAAA [CACACA_site4558],11.5
16,ATTATAACCATATACACACCCATATAAATAAATATA [CACACA_site6926],10.5
17,ATATATGGGGCGCAGGAAAAGAGTTTTGGAAATAAA [CACACA_negctrl_site1265],9.63
18,TATATATAATACAGTATGCACTATTTTTATTAAAAA,9.41
19,AAAAAAAAAAGAAACACACACATATAGATTTATAAC [CACACA_site6927],10.9
20,AACTTGTATTTATACACACACACACTAGCTTTTTTT [CACACA_site5132],10.4
21,CGTATTTATATAATTACACACCATATTTTAATTATT [CACACA_site5960],9.76
22,ATGAACATATCAATTCTCAAAATAGGATGAGAGCAT [CACACA_negctrl_site230],9.6
